# The full data set covers some 8,800 targets. This sample favours those with a hit. About 0.5% of all pairs of compound and target were hits. A number with no mark means an inactive call.
# Assays:
# Assay in all cases: log2 fold change, soluble protein after heating vs DMSO (PISA); higher = thermal stabilisation; K562 lysate, 10 uM; active = over 0.2 and 3.5 SD of the protein, either way, in both replicates (recomputed)
# vemurafenib = compound: CCCS(=O)(=O)Nc1ccc(F)c(C(=O)c2c[nH]c3ncc(-c4ccc(Cl)cc4)cc23)c1F [vemurafenib]
# Method in brief: (§1)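 Thermal stability, expressed as log-two fold change relative to solvent controls, is given from duplicates. Crude K562 extract in PBS pH 7.4 with 1 mM MgCl2, at 1 mg/mL protein, was treated with 10 μM compound for 30 min and heated in aliquots for 3 min across 48°C-58°C. After pooling, adjustment to 0.5% NP-40 at 4°C and centrifugation at 21,000xg for 90 min, supernatant protein was measured by TMTpro 16plex LC-MS/MS with channel sums equalised.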
# [1] = compound: CCCS(=O)(=O)Nc1ccc(F)c(C(=O)c2c[nH]c3ncc(Cl)cc23)c1F
# Method in brief: as §1
# barasertib = compound: CCN(CCCOc1ccc2c(Nc3cc(CC(=O)Nc4cccc(F)c4)[nH]n3)ncnc2c1)CCOP(=O)(O)O [barasertib]
# Method in brief: as §1
# [2] = compound: CC[C@@H]1C(=O)N(C)c2cnc(Nc3ccc(C(=O)NC4CCN(C)CC4)cc3OC)nc2N1C1CCCC1
# Method in brief: as §1
# volasertib = compound: CC[C@@H]1C(=O)N(C)c2cnc(Nc3ccc(C(=O)N[C@H]4CC[C@H](N5CCN(CC6CC6)CC5)CC4)cc3OC)nc2N1C(C)C [volasertib]
# Method in brief: as §1
# [3] = compound: CCn1c(C(=O)N(C2CC2)C2CC2)cc2c3c(ncn3C)c(Nc3cc(C)n(C)n3)nc21
# Method in brief: as §1
# [4] = compound: CCn1cc(-c2ccnc3[nH]c(-c4cccc(CN(C)C)c4)cc23)c(-c2ccc(NC(=O)N(C)C)cc2)n1
# Method in brief: as §1
# [5] = compound: CN1CCC(CNc2ccc3ncc(-c4cccc(OC(F)(F)F)c4)n3n2)CC1
# Method in brief: as §1
# saracatinib = compound: CN1CCN(CCOc2cc(OC3CCOCC3)c3c(Nc4c(Cl)ccc5c4OCO5)ncnc3c2)CC1 [saracatinib]
# Method in brief: as §1
# sotrastaurin = compound: CN1CCN(c2nc(C3=C(c4c[nH]c5ccccc45)C(=O)NC3=O)c3ccccc3n2)CC1 [sotrastaurin]
# Method in brief: as §1
# Chain of UniProt Q5T3J3 (Q5T3J3 whole entry, looked up): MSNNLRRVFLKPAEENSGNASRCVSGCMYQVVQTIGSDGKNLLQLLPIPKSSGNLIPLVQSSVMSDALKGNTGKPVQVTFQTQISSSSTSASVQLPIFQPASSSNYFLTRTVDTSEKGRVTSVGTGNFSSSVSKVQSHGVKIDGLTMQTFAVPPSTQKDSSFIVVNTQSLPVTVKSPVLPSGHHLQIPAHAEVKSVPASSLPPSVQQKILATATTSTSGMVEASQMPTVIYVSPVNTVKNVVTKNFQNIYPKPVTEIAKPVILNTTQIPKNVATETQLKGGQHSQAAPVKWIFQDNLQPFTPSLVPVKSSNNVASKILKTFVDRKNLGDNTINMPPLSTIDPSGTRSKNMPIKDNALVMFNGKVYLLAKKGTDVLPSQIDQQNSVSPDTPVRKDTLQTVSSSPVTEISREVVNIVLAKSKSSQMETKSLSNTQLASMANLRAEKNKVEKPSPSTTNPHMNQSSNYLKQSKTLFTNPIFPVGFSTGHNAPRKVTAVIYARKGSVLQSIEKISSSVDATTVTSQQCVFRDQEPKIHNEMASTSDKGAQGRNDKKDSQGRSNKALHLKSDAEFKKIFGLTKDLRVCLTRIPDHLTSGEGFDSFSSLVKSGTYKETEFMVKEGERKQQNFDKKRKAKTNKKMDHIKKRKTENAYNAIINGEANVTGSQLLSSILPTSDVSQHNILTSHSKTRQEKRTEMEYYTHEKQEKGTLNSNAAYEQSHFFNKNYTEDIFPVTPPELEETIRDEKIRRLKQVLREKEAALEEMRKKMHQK
# Chain of UniProt Q86Y91 (Q86Y91 whole entry, looked up): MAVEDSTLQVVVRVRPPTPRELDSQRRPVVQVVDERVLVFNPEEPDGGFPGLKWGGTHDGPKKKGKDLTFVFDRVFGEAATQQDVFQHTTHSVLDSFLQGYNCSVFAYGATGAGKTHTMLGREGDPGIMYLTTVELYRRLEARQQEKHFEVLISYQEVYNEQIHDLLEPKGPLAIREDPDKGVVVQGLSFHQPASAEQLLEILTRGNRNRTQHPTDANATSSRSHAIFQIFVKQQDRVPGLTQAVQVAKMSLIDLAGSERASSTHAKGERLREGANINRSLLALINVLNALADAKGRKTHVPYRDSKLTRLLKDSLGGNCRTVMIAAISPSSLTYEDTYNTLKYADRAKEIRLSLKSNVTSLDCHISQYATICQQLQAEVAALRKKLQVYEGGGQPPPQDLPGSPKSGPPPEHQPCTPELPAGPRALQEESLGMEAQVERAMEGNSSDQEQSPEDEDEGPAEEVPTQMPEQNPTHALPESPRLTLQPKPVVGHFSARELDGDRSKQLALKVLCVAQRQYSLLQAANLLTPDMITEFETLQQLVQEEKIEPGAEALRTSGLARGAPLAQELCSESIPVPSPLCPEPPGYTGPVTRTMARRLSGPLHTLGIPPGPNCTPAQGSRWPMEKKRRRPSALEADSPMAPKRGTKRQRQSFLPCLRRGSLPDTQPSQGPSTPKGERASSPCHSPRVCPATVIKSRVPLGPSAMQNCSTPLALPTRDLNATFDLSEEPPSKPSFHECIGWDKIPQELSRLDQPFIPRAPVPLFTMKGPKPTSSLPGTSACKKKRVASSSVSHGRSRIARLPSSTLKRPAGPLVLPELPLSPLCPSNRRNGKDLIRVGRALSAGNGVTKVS
# Chain of UniProt Q71SY5 (Q71SY5 whole entry, looked up): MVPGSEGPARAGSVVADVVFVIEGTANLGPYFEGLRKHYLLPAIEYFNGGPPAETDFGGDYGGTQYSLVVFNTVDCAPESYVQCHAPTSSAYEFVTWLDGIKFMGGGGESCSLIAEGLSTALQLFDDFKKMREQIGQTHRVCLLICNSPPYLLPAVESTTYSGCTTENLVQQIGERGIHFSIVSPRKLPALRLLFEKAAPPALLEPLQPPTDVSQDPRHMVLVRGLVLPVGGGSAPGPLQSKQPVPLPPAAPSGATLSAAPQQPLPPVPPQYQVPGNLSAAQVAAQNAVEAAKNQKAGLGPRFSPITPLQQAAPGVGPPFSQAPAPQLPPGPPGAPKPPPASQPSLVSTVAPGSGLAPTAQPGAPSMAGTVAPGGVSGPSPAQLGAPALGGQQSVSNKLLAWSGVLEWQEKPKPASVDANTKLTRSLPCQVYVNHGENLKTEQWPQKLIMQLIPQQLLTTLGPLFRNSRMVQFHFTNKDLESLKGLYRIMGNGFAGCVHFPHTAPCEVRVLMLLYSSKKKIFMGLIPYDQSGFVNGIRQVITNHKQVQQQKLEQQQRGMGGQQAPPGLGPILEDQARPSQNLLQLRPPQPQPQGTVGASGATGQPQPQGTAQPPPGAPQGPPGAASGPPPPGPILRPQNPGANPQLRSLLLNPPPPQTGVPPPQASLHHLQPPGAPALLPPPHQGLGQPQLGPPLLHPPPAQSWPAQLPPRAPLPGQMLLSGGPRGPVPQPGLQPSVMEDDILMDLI
# Chain of UniProt Q6P0Q8 (Q6P0Q8 whole entry, looked up): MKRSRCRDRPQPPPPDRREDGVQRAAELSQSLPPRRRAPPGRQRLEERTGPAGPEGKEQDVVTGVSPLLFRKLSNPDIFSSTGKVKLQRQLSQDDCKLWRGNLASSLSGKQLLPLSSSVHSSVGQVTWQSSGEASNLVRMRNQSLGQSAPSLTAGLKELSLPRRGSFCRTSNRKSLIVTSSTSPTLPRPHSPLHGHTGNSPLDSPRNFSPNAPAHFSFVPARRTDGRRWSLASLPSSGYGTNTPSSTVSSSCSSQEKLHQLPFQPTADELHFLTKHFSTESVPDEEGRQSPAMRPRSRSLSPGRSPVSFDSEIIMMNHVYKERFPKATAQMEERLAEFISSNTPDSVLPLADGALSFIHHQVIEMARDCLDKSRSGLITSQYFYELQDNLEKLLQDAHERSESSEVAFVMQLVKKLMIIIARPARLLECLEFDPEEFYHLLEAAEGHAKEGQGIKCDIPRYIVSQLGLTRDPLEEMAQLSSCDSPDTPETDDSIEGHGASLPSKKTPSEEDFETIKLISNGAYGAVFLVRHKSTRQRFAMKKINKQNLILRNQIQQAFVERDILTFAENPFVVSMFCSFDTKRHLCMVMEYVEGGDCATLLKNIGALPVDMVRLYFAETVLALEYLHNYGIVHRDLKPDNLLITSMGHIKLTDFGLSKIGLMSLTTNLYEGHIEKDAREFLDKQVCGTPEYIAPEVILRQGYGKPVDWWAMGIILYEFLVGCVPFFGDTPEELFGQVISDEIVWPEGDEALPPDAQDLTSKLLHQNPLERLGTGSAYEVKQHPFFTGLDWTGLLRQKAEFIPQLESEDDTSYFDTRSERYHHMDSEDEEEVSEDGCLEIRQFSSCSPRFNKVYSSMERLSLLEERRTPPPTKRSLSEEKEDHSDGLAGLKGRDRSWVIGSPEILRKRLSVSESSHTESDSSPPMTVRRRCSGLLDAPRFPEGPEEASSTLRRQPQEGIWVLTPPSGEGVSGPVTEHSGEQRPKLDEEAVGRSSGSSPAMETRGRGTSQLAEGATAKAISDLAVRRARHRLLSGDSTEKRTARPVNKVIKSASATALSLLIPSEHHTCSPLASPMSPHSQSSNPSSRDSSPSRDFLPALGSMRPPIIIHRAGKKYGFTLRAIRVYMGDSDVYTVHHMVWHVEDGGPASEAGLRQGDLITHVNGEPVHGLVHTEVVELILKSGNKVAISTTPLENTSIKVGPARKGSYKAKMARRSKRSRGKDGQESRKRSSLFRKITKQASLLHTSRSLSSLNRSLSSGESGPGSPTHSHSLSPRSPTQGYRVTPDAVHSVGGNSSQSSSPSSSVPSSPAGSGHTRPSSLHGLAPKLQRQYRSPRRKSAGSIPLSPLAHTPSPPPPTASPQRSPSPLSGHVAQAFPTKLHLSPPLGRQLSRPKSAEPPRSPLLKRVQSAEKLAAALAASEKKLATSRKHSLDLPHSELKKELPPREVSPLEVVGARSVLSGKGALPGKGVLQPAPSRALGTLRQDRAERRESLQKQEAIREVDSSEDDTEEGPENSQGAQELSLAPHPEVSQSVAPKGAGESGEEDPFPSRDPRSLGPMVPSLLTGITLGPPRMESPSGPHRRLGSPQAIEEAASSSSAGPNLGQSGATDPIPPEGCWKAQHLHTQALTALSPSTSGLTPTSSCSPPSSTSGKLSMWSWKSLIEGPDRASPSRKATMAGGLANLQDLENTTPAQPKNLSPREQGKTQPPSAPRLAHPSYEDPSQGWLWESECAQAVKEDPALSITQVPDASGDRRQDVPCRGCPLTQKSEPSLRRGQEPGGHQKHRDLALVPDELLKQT
# Chain of UniProt Q9H204 (Q9H204 whole entry, looked up): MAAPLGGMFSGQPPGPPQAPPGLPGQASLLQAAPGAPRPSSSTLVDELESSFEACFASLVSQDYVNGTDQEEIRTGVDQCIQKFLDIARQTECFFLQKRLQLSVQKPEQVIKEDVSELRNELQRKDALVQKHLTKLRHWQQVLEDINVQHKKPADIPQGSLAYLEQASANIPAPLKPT
# Chain of UniProt P07948 (P07948 whole entry, looked up): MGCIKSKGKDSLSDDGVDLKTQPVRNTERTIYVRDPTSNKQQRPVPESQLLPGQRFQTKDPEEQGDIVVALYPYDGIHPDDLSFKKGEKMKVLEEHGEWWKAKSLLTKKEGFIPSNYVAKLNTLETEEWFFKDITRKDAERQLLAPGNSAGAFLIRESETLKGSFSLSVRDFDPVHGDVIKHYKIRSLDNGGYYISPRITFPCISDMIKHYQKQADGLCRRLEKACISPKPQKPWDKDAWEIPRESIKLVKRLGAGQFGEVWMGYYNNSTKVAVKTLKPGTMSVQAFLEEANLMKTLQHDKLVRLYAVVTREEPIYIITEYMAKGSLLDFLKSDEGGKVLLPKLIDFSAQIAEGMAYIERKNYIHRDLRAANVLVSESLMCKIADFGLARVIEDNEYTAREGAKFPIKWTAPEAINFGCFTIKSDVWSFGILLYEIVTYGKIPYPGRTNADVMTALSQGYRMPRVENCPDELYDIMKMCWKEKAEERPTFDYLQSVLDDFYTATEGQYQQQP
# Chain of UniProt O15243 (O15243 whole entry, looked up): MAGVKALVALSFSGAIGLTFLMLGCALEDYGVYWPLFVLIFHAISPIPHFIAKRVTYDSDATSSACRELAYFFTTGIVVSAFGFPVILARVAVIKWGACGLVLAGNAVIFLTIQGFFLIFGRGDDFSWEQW
Target,log2 fold change (vemurafenib),log2 fold change [1],log2 fold change (barasertib),log2 fold change [2],log2 fold change (volasertib),log2 fold change [3],log2 fold change [4],log2 fold change [5],log2 fold change (saracatinib),log2 fold change (sotrastaurin)
KLC2 (UniProt Q9H0B6),0.066,0.042,0.042,-0.043,-0.074,-0.009,-0.015,-0.069,0.008,-0.016
KIF3C (UniProt O14782),0.565,-0.213,–,-0.296,0.186,0.018,-0.138,-0.037,0.02,-0.022
MRPL10 isoform 2 (UniProt Q7Z7H8),0.027,0.033,0.132,0.03,-0.037,-0.063,0.075,-0.032,-0.005,0.068
MAST2 (UniProt Q6P0Q8),0.134,-0.062,0.105,0.068,0.045,-0.127,0.102,0.06,0.056,-0.024
LPCAT1 (UniProt Q8NF37),-0.009,0.07,0.012,0.037,0.097,-0.072,-0.39 (active),0.099,0.079,0.032
KRR1 (UniProt Q13601),0.057,0.01,0.026,0.065,-0.015,0.023,-0.006,-0.026,0.003,-0.021
MDM1 (UniProt Q8TC05),0.024,0.053,–,-0.05,0.024,0.075,-1.5 (active),0.512 (active),0.013,–
LRRIQ1 (UniProt Q96JM4),-0.023,0.02,–,–,0.015,-0.015,–,–,–,0.027
MAPK7 (UniProt Q13164),–,0.024,–,0.072,-0.056,–,-0.084,-0.101,–,-0.031
MRPL22 (UniProt Q9NWU5),–,0.001,–,–,-0.002,-0.069,-0.006,-0.045,–,-0.013
MRPL27 (UniProt Q9P0M9),–,-0.051,-0.01,0.076,0.017,-0.006,0.926 (active),-0.218,0.009,0.05
MRPL30 isoform 2 (UniProt Q8TCC3),–,0.002,0.002,-0.068,-0.013,-0.027,0.563 (active),-0.434 (active),0.01,0.016
MEX3A (UniProt A1L020),-0.094,–,–,–,–,0.191,–,–,0.055,–
KIF18B (UniProt Q86Y91),–,0.017,–,0.221,-0.046,–,–,–,0.04,0.106
MARF1 (UniProt Q9Y4F3),-0.093,–,0.051,-0.059,–,0.007,-0.027,-0.059,0.027,0
KIF21A (UniProt H0YI78),–,0.017,-0.198,–,-0.008,–,–,–,-0.151,–
MPP5 (UniProt Q8N3R9),-0.029,–,-0.058,-0.011,–,0.042,-0.084,-0.038,-0.04,-0.006
MRC2 (UniProt Q9UBG0),–,–,–,0.205,–,–,0.053,0.124,0.301,-0.054
KRI1 (UniProt Q8N9T8),-0.079,–,-0.03,0.005,–,0.021,-0.005,-0.014,0,0.008
MME (UniProt P08473),–,-0.092,-0.084,–,0.001,0.075,-0.044,0.009,-0.114,0.016
MBTPS1 (UniProt Q14703),0.247,–,0.199,0.034,–,0.003,0.211,-0.185,-0.031,-0.014
LRIF1 (UniProt Q5T3J3),0.213,-0.005,–,-0.009,0.042,0.006,0.105,0.044,0.046,0.001
MOCS3 (UniProt O95396),-0.12,–,-0.018,-0.038,–,0.037,-0.273,0.264,0.06,0.11
MAPK12 (UniProt P53778),0.084,–,-0.033,0.105,–,-0.029,0.974 (active),-0.169,0.023,–

Target,log2 fold change (vemurafenib),log2 fold change [1],log2 fold change (barasertib),log2 fold change [2],log2 fold change (volasertib),log2 fold change [3],log2 fold change [4],log2 fold change [5],log2 fold change (saracatinib),log2 fold change (sotrastaurin)
KIF2A isoform 2 (UniProt O00139),–,–,–,–,–,–,0.129,0.316,–,–
MED28 (UniProt Q9H204),–,-0.004,–,–,0.096,0.053,-0.063,0.322,-0.032,-0.028
KIFC3 isoform 6 (UniProt Q9BVG8),0.052,–,0.025,0.409,–,–,0.284,0.256,0.005,0.028
MAP3K6 (UniProt O95382),-0.006,–,–,0.164,–,–,–,–,–,–
MAN2B2 (UniProt Q9Y2E5),–,-0.028,-0.047,-0.013,-0.006,-0.022,0.648 (active),-0.649 (active),-0.053,-0.024
MCUB (UniProt Q9NWR8),–,-0.175,0.156,–,-0.041,-0.222,0,-0.054,-0.096,-0.008
KIF26A (UniProt Q9ULI4),0.135,–,0,0.08,–,-0.01,-0.076,-0.005,-0.067,-0.033
LSM11 (UniProt P83369),0.077,–,–,0.06,–,–,0.115,0.212,0.076,-0.085
MEGF8 (UniProt Q7Z7M0),–,–,0.049,0.076,–,-0.048,0.124,0.028,0.283,-0.003
MAPKAP1 (UniProt Q9BPZ7),–,–,–,0.031,–,0.005,–,–,0.057,-0.045
MDM2 isoform 11 (UniProt Q00987),-0.035,–,-0.238,–,–,-0.03,0.024,-0.038,–,0.053
LYN isoform 2 (UniProt P07948),–,–,–,-0.077,–,-0.075,-0.031,0.024,0.353,0.074
MED25 isoform 3 (UniProt Q71SY5),–,0.018,0.034,-0.256 (active),-0.032,-0.046,0.013,-0.056,0.032,0.083
LGALS3BP (UniProt Q08380),-0.196,0.01,–,0.036,0.044,–,0.168,0,0.219,-0.067
KMT2B (UniProt Q9UMN6),–,–,–,-0.1,–,–,–,–,0.081,-0.206
LRRC9 (UniProt Q6ZRR7),-0.011,–,–,-0.022,–,–,-0.25,0.131,–,0.01
LEPROT (UniProt O15243),–,0.112,0.042,0.144,0.102,-0.086,-0.043,-0.02,–,-0.009
KLC1 isoform 10 (UniProt Q07866),–,–,0.238,0.152,–,–,–,–,–,–
METTL21A (UniProt Q8WXB1),–,0.04,0.062,–,-0.034,-0.054,-0.011,0.049,0.263 (active),0.04
MAP3K4 isoform 2 (UniProt Q9Y6R4),–,–,–,–,–,–,–,–,–,-0.004
LRP1 (UniProt Q07954),0.15,-0.072,–,-0.163,0.004,–,–,–,–,-0.043
MAP4K4 isoform 6 (UniProt O95819),–,0.073,0.06,0.06,-0.04,-0.025,–,–,0.006,–
KRAS isoform 2 (UniProt P01116),–,0.019,–,0.156,-0.125,0.077,–,–,-0.06,-0.013

# Source: the supplement of paper PMC10849652
